Measured values taken from PubChem BioAssay AID1259418 (Broad Institute, 2018).
About 840 (25%) of roughly 3,400 compounds were called active. Roughly 11% stayed inconclusive and do not appear here. Not all results are given here. Results with a measured potency or affinity are listed apart. Unmarked numbers belong to inactive results.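 The calls were made as follows: active = fitted half-maximal concentration of signal decrease at or below twice the sample's top tested concentration; inconclusive = flat curve between -70 and -30 percent, or poor fit; inactive = flat within 30 percent, signal rise, or potency above limit.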

experiment: T. gondii growth inhibition with IFN-gamma, dose response, cell-based, ME49Luc, HeLa, luciferase, 72 h (AID 1259418); conditions: T. gondii ME49Luc in IFN-y HeLa, active compounds read low, -100% = high-dose IFN-γ control wells; at 19.5 µM unless noted

Structure (SMILES) | max activity
Cc1ccc2[nH]cc(CCNC(=O)c3cc(-c4ccccn4)nc4ccccc34)c2c1 | 11.1%
CCCCN(C)C(=O)Cn1c(=O)c(S(=O)(=O)c2ccccc2)cc2ccccc21 | 11.6%
Cc1ccc(-c2coc(-c3ccc(NC(=O)Nc4ccc5c(c4)OCO5)cc3)n2)c(C)c1 | 49.1%
Cc1ccc(C(=O)N2CCC3(CC2)Nc2cc(F)ccc2-n2cccc23)cc1 | 6.63% [at 0.16 µM]
CSc1ccc(CNC(=O)COc2nc(C)nc3ccccc23)cc1 | -10.1% [at 5 µM]
CCOc1ccc(NC(=O)N2CCc3nc(-c4cccc(OC)c4)sc3C2)cc1 | 6.38%
COc1ccc(-c2nc(Cn3nnc(-c4nc(-c5ccc(F)cc5)no4)c3C)c(C)o2)cc1 | -9.56% [at 5 µM]
COc1ccc(-c2nc(NCCc3ccccc3)c3ccccc3n2)cc1 | -16% [at 10 µM]
COc1ccc(-c2nc(NCCc3cc(OC)ccc3OC)c3ccccc3n2)cc1 | 10.1%
CCOC(=O)C1CCN(c2nc(-c3ccc(OC)cc3)nc3ccccc23)CC1 | -8.44% [at 0.68 µM]
Cc1nc(-c2ccc(C(=O)N3CCC(C)CC3)cc2)cs1 | 19%
COc1ccc(Cl)cc1NC(=O)CN1CCC2(CC1)N=C(c1cccc(F)c1)C(=O)N2 | 7.5% [at 5 µM]
CCOc1ccc(C(=O)N2CCC3(CC2)Nc2cc(OC)ccc2-n2cccc23)cc1 | 8.9%
COc1ccc(NC(=O)COc2nc(C)nc3ccccc23)c(OC)c1 | 17.4% [at 0.16 µM]
Cc1ccc(CN2CC3CN(Cc4cccc(F)c4)CC3C2)s1 (centres undefined) | 10.1%
O=S(=O)(c1ccc(F)cc1)N1C[C@@H]2N[C@H](C1)C2c1ccc(/C=C/c2ccccc2)cc1 (some centres undefined) | 26.3%
COc1ccc(OC)c(NC(=O)Nc2ccc(-c3nc(-c4cc(C)ccc4C)co3)cc2)c1 | -12.9% [at 0.35 µM]
Cc1nc(OCC(=O)Nc2ccccc2C(F)(F)F)c2ccccc2n1 | 21.7% [at 0.16 µM]
CCN1CCO[C@@H]2CN(C(=O)CC3Cc4ccccc4C3)C[C@@H]2C1 | 43.5%
Cc1ccc(C)c(C(=O)Nc2ccc3c(c2)CCC(=O)N3)c1 | -6.43% [at 1.35 µM]
O=C1CCc2cc(NC(=O)c3ccc(OC(F)(F)F)cc3)ccc2N1 | -8.43% [at 0.35 µM]
O=C1CCc2cc(NC(=O)c3ccc(C(F)(F)F)cc3)ccc2N1 | -7.37% [at 1.35 µM]
Cc1ccc(CC(=O)Nc2ccc3c(c2)CCC(=O)N3)cc1 | 7.74%
Cc1ccc(C(=O)Nc2ccc3c(c2)CCC(=O)N3)c(C)c1 | 42%
O=C1CCc2cc(NC(=O)C(F)(F)F)ccc2N1 | -12.7% [at 2.6 µM]

Structure (SMILES) | max activity
CC(C)N1CCN(CC#N)C2(CCN(C(=O)c3ccc[nH]3)C2)C1=O (centres undefined) | 43.6%
COc1ccc(CC(=O)Nc2ccc(-c3nc(-c4ccccc4)co3)cc2)cc1 | -7.29% [at 1.35 µM]
CCOc1ccccc1-c1nc(CN(c2ccc(OC)cc2)S(=O)(=O)c2ccccc2)c(C)o1 | 7.8%
O=C(Cn1c(=O)c(S(=O)(=O)c2ccccc2)cc2ccccc21)N1CCCC1 | -8.97% [at 0.16 µM]
COc1ccc(-c2nc(Nc3cc(C)ccc3OC)c3ccccc3n2)cc1 | 19.6%
Cc1ccc(CC(=O)Nc2ccc(-c3nc(-c4ccccc4)co3)cc2)cc1 | 9.88% [at 5 µM]
O=C(CC1Nc2c3ccccc3nc(=S)n2C1=O)NCCc1ccc(Cl)cc1 (centres undefined) | -20.4% [at 0.16 µM]
CCOC(=O)C(=O)Nc1ccc(-c2nc(-c3cc(C)ccc3C)co2)cc1 | 15.3% [at 0.16 µM]
COc1cc(OC)c(NC(=O)Nc2ccc(-c3nc(-c4ccc(C)cc4)co3)cc2)cc1Cl | 86.6%
Cc1ccc(C(=O)Nc2ccc(N3CCC(C(N)=O)(N4CCCCC4)CC3)c(C(=O)O)c2)cc1 | 15% [at 2.6 µM]
NC(=O)C1(N2CCCCC2)CCN(c2ccc(NC(=O)c3ccccc3F)cc2C(=O)O)CC1 | -16.3% [at 0.35 µM]
CCOC(=O)C1CCC(CNC(=O)Nc2ccc(-c3nc(-c4ccc(C)cc4C)co3)cc2)CC1 (centres undefined) | -7.93% [at 0.35 µM]
COc1cc(NC(=O)CN2CCC3(CC2)N=C(c2cccc(F)c2)C(=O)N3)cc(OC)c1 | -16.9%
Cc1ccc(-c2coc(-c3ccc(NC(=O)Nc4ccc(C)c(F)c4)cc3)n2)c(C)c1 | 14.2%
COc1ccc(-c2nc(Cn3c(=O)c4c(C)cc(C)nc4n(-c4ccccc4)c3=O)c(C)o2)cc1 | -4.82% [at 10 µM]
COc1cccc(C(=O)Nc2ccc(-c3nc(-c4ccccc4)co3)cc2)c1 | -14.9% [at 10 µM]
COc1cccc(NC(=O)CN2CCC3(CC2)N=C(c2ccc(F)cc2)C(=O)N3)c1 | -15.6% [at 0.68 µM]
COc1cccc(C(=O)Nc2ccc(-c3nc(-c4ccc(C)cc4)co3)cc2)c1 | 73.1%
CCOc1ccc(-c2nc3c(s2)CN(S(=O)(=O)c2ccc(C(C)C)cc2)CC3)cc1 | 12.8%
O=C(CC1N=C2c3ccccc3N=C(SCc3cc(=O)n4cc(Cl)ccc4n3)N2C1=O)NCc1ccco1 (centres undefined) | 13% [at 10 µM]
Cc1ccc(C(=O)Nc2c(C(=O)N3CCCC3)[nH]c3ccccc23)cc1 | 14.8% [at 2.6 µM]
O=C(Cc1ccc(F)cc1)N1CCC2(CC1)Nc1ccc(Cl)cc1-n1cccc12 | -6.77% [at 5 µM]
COc1ccc2c(c1)NC1(CCN(C(=O)Cc3ccc(Cl)cc3)CC1)c1cccn1-2 | 7.11% [at 10 µM]
CN(C)C(=O)COCc1cncc2c1CCN(c1ccccn1)C2 | 11.3% [at 10 µM]
CCc1nc(OCC(=O)Nc2cccc(SC)c2)c2ccccc2n1 | 9.62% [at 0.16 µM]

Structure (SMILES) | max activity
CCN1C(=O)CCc2cc(NC(=O)CC(C)C)ccc21 | 6.42% [at 0.35 µM]
O=C(C[C@H]1CC[C@H]2[C@@H](COC[C@@H](O)CN2S(=O)(=O)c2ccccc2F)O1)N1CCC(Cc2ccccc2)CC1 | 25.4% [at 10 µM]
O=C(C[C@@H]1CC[C@H]2[C@@H](COC[C@H](O)CN2Cc2ccc(Oc3ccccc3)cc2)O1)N1CCN(c2ccccc2)CC1 | 16% [at 10 µM]
O=C(C[C@H]1CC[C@@H]2[C@H](COC[C@H](O)CN2C(=O)c2cc(Cl)cc(Cl)c2)O1)N1CCc2ccccc2C1 | -23.1%
O=C(C[C@@H]1CC[C@@H]2[C@H](COC[C@H](O)CN2Cc2ccc3c(c2)OCO3)O1)N1CCCCC1 | 28.4%
COc1ccccc1-c1nc(Cn2nnc(-c3nc(-c4cccc(C)c4)no3)c2C)c(C)o1 | 6.08% [at 0.35 µM]
CCOc1ccc(-c2nc3c([nH]2)c(=O)n(C)c(=O)n3C)cc1OC | 30.3% [at 10 µM]
CC1=NN(C2CCS(=O)(=O)C2)C(=O)C1(Sc1ccccc1)Sc1ccccc1 (centres undefined) | -15.9% [at 10 µM]
COc1ccc(CC(=O)Nc2ccc(-c3nc(-c4ccc(C)cc4C)co3)cc2)cc1 | 23.3% [at 0.68 µM]
CN1CCN(Cc2cnc3n2CCN(CC2CCOCC2)C3)CC1 | 10.5%
O=C(C[C@H]1CC[C@H]2[C@@H](COC[C@H](O)CN2Cc2cc(F)ccc2F)O1)NCc1ccc(Oc2ccccc2)cc1 | 17.6% [at 2.6 µM]
O=C(C[C@H]1CC[C@@H]2[C@H](COC[C@H](O)CN2Cc2cc(F)ccc2F)O1)NCc1ccc(Oc2ccccc2)cc1 | 17.5% [at 5 µM]
Cc1ccc(C)c(NC(=O)CN2CCC3(CC2)N=C(c2ccc(F)cc2)C(=O)N3)c1 | 21.8% [at 10 µM]
Cc1cccc(-c2nc(CSc3nc4c(c(=O)[nH]3)CN(C(C)C)CC4)c(C)o2)c1 | 19.2% [at 0.68 µM]
O=C(CC1CCCCC1)Nc1ccc(-c2nc(-c3ccccc3)co2)cc1 | 19.4%
Cc1ccc(NC(=O)Nc2ccc(-c3nc(-c4ccccc4)co3)cc2)cc1F | 16.5% [at 0.16 µM]
O=C(Cn1c(=O)c(S(=O)(=O)c2ccccc2)cc2ccccc21)NCc1ccccc1Cl | -23.2% [at 0.16 µM]
CCOC(=O)CNC(=O)Nc1ccc(-c2nc(-c3cc(C)ccc3C)co2)cc1 | 5.17% [at 0.68 µM]
Cc1ccc(CN2CCC3(CC2)N=C(c2ccc(C)cc2)C(=O)N3)cc1 | 12.6% [at 2.6 µM]
Cc1ccc(-c2coc(-c3ccc(NC(=O)C(C)(C)C)cc3)n2)cc1 | 29.4% [at 10 µM]
CCS(=O)(=O)N1[C@H](CO)[C@@H](c2ccc(C#Cc3ccccc3F)cc2)[C@@H]1C#N | 8.21% [at 10 µM]
COc1cccc(CC(=O)Nc2ccc(-c3nc(-c4ccc(C)cc4)co3)cc2)c1 | 20.4%
COCCCN1CCc2nc(SCc3nc(-c4ccccc4OC)oc3C)[nH]c(=O)c2C1 | 25.6% [at 10 µM]
COc1ccc(C(=O)Nc2ccc(-c3nc(-c4ccccc4)co3)cc2)cc1OC | 14.3% [at 0.16 µM]
